Source: PubChem (National Center for Advancing Translational Sciences (NCATS))
The list is not random: actives were taken first. Their share in the collection is about 19%.
Chronic BCR inh: inhibitors of chronic active B-cell receptor signaling; ABC-DLBCL IkBa-CBG/CBR reporter, luminescence ratio, 4 h; Potency, µM (top dose mostly 46.1 µM), without a hit: top-dose activity change, negative = inhibition, actives largely listed as inhibitors; hit rate 0.05% among 340,000; active = well fitted inhibition curve with a large enough effect in the signal ratio, with a control signal flat, not every such curve was filed as active; inconclusive = small, poorly fitted or top-dose-only effect, or effect the other way, or a change in a side signal; the % refers to the signal ratio;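 note: potency is the fitted concentration of half-maximal effect; plate controls were basal doxycycline-induced cells for no effect and cells given 10 µM MG132 for full effect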
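TMD8 ABC-DLBCL cells carrying doxycycline-inducible green luciferase fused to IkappaBalpha plus unfused red luciferase were exposed to compounds (up to 46 uM) for 4 hrs at 37C. Activity came from the overlap-corrected green/red luminescence ratio.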
IL-1B inflam inh: inflammasome signaling inhibition, IL-1 beta readout; THP-1 LPS/ATP IL-1B secretion, AlphaLISA, 16 h; hits give low values; activity change, % at 57.5 µM; hit rate 4.7% among 360,000; AID 743279; in the data active = activity change below about -50%; inconclusive = mostly about -30% to -49%; note: % is set by controls: 0 for no effect and ±100 for the full control effect
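THP-1 cells pretreated 1 hr with compounds (up to 57.5 uM final), then stimulated with LPS (250 ng/mL final) plus ATP (1.25 mM final); secreted IL-1B measured by AlphaLISA after 16 hr, decreased signal indicating inhibition.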
DT40 TDP1 CPT: growth inhibition of DT40 Tdp1-/-;hTDP1 cells with camptothecin (screen for TDP1 inhibitors); Potency, µM (titrated, usually from 46.2 µM), without a hit: at the top dose activity change, negative = growth inhibition, most hits filed as inhibitors; hit rate 12% among 420,000; AID 686979; chicken DT40 Tdp1-/-;hTDP1 cells + 20 nM CPT, ATP luminescence, 48 h; note: potency is the fitted concentration of half-maximal effect; % is set by controls: 0 for no effect and ±100 for the full control effect; nearly all actives have a fitted effect of over 55% in size
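Chicken DT40 Tdp1-/- cells stably complemented with human TDP1 were seeded at 400 cells/well in medium containing 20 nM camptothecin, exposed to pin-transferred compounds, and grown at 37 °C for at least 48 hr. Viability was read as ATP luminescence.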
SW480 rerep: inducers of DNA re-replication in SW480 colon cancer cells. SW480 DNA re-replication, Hoechst DNA content imaging, 48 h. Potency, µM (top dose mostly 46.1 µM), for the others: at the top dose re-replication activation, hits mostly activators. hit rate 1.8% among 340,000. AID 624297; note: potency is the fitted concentration of half-maximal effect; % of control where 0% means no effect; nearly all actives have a fitted effect of over 55% in size
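First, 250 cells per well were seeded. Next, compound or vehicle (23 nL) was pinned in, plates sat 48 hr at 37 C. Finally Hoechst was added for 40 min before fluorescence scanning.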
MCF10A rerep: inducers of DNA re-replication in MCF 10A breast cells; MCF 10A DNA re-replication, Hoechst nuclear intensity, 48 h; Potency, µM (titrated, usually from 46.1 µM), for the others: at the top dose activity, positive = re-replication, actives largely listed as activators; hit rate 2.9% among 350,000; AID 624296; note: potency is the fitted concentration of half-maximal effect; % of control where 0% means no effect; nearly all actives have a fitted effect of over 50% in size
TDP1 cell noCPT: qHTS for Inhibitors of human tyrosyl-DNA phosphodiesterase 1 (TDP1): qHTS in cells in absence of CPT | hit rate 15% among 420,000 | Potency, µM (highest dose often 46.2 µM), without a hit: top-dose activity change, negative = growth inhibition, usual class: inhibitors | AID 686978, 2013 | DT40 Tdp1-/- hTDP1 cells, no CPT, ATP luminescence, 48 h; note: potency is the fitted concentration of half-maximal effect; % is set by controls: 0 for no effect and ±100 for the full control effect; nearly all actives have a fitted effect of over 55% in size
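Camptothecin absent (DMSO only). Human TDP1-complemented DT40 knockout cells, 400 cells/well, 37 °C for minimum 48 hr; ATP measured via CellTiter-Glo, 30 min dark incubation, luminescence.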
* marks the source's active call; other numbers are inactive results; i = inactive; ? = inconclusive; . = no result given; [ ] = dose if it differs, or a comment. Unless noted, calls come from the whole dose curve; as a rule, active = well fitted curve in the direction sought with a large enough effect; inconclusive = small, poorly fitted or top-dose-only effect, or another doubt; inactive = no such curve, though single readings can be large; an effect the other way counts as inactive or inconclusive.

SMILES	Chronic BCR inh	IL-1B inflam inh	DT40 TDP1 CPT	SW480 rerep	MCF10A rerep	TDP1 cell noCPT
Cc1ccc(C(O)c2ccc(-n3ccnc3)cc2)cc1 (centres undefined)	1%	-8	?	0%	6%	15µM*
O=C(COc1ccc(C(=O)c2ccc(F)cc2)cc1)NCc1ccc(F)cc1	?	6	3.3µM*	15µM*	1.5µM*	4.6µM*
CC(NCc1cc(Br)ccc1OCC(N)=O)C12CC3CC(CC(C3)C1)C2 (centres undefined)	1%	-61*	?	27%	?	18µM*
COC(=O)/C(C#N)=C/c1ccc(N2CCOCC2)c([N+](=O)[O-])c1	-20%	9	-5%	1%	0%	-9%
Cc1nc(-c2coc3c(O)c(O)ccc3c2=O)cs1	.	.	-18%[9.04 µM]	.	.	4%[9.04 µM]
COc1ccc(CN2CCOc3ccc(CN4CCC(Oc5cccnc5)CC4)cc3C2)c(F)c1	.	.	?	.	.	21µM*
O=c1[nH]c2nc(Br)[nH]c(=O)c2[nH]1	.	16	-2%	-2%	-3%	-2%
COCCNC(=S)N1CCN(Cc2cccc(OC)c2)CC1	3%	3	-20%	-11%	9%	9%
OCC1(Cc2cccc(Cl)c2)CCCN(Cc2sc(N3CCCC3)nc2Cl)C1 (centres undefined)	-1%	8	21µM*	9%	20%	18µM*
O=C(CSCc1ccc(F)cc1)N1CCN(c2ccc(Cl)cc2)CC1	5%	.	16µM*	.	.	21µM*
CCOc1ccc(CN2CCN(Cc3cc4c(cc3Cl)OCO4)CC2CCO)cc1 (centres undefined)	-8%	-60*	?	?	4%	16µM*
Nc1nc(N)c2[nH]c(-c3ccccc3)nc2n1	?	29	2%	-36%	?	11%
Cc1ccc(CSc2nnc3[nH]c(=O)cc(-c4ccccc4)n23)cc1	7%	.	3%	.	.	-6%
C=CC[C@@H](CC(=O)N[C@@H](CO)Cc1ccccc1)C(=O)N[C@@H](COC(=O)[C@H](CC=C)CC(=O)OC(C)(C)C)Cc1c[nH]c2ccccc12	?	-19	?	2%	-7%	21µM*
COc1cc(CNc2nnnn2C)ccc1OCc1c(F)cccc1Cl	-1%	-1	7%	-9%	4%	9%
O=C(NC1CCN(Cc2ccccc2)CC1)c1cccc(S(=O)(=O)Nc2ccc(SC(F)F)cc2)c1	-3%	-21	23µM*	?	1%	?
COC(=O)c1c(C)[nH]c(C(=O)CSc2ncnc3sc(-c4ccccc4)cc23)c1C	6%	26	18µM*	-3%	?	16µM*
CCOC(=O)c1cccc(NS(=O)(=O)c2ccc3[nH]c4c(c3c2)CCCC4)c1	.	.	23µM*	.	.	?
CCn1c(=O)c2sccc2n2c(CCCC(=O)N3CCN(c4ccc(F)cc4)CC3)nnc12	.	.	15µM*	.	.	18µM*
CC(=O)c1ccc(NC(=O)c2cc(C)nc3c2c(C)nn3-c2ccc(C)cc2)cc1	.	.	-23%	.	.	-23%
CCCS(=O)(=O)NC(=O)C1(C)CCN(C(=O)c2ccccc2OC(C)=O)C1 (centres undefined)	.	-13	5%	.	.	-16%
COc1ccc2oc(C(=O)OC(C)C(=O)N3C(C)CCCC3C)c(C)c2c1 (centres undefined)	0%	7	?	1%	?	21µM*
CC(C)Cc1nc(NCCN2CCOCC2)c(C#N)c2c1COC(C)(C)C2	-2%	?	?	-2%	-3%	18µM*
Cc1ccc(NC(=O)CSc2nc3ccccc3c(=O)n2CCC(=O)NC2CCCCC2)cc1C	2%	.	-14%	.	.	-5%
COC(=O)Nc1nc(-c2ccccc2)c(C(=O)c2ccc(Cl)cc2)s1	?	10	0.58µM*	1.3µM*	1µM*	0.65µM*
SMILES	Chronic BCR inh	IL-1B inflam inh	DT40 TDP1 CPT	SW480 rerep	MCF10A rerep	TDP1 cell noCPT
COc1ccccc1C1(O)CCN(CC(=O)Nc2nc(-c3ccccc3)cs2)CC1	?	-62*	-18%	-2%	2%	?
Cc1cccc2sc(N(CCCN(C)C)C(=O)CN3C(=O)c4ccccc4C3=O)nc12	?	-8	?	2%	-2%	?
CCOc1ccc(CNC(=O)c2ccc3nc(C(C)C)oc3c2)cc1	.	.	-4%	.	.	-15%
O=Nc1c(O)n(Cc2ccc(Cl)cc2)c2ccccc12	?	-88*	7%	13%	?	-25%
COC(=O)c1cccc(NC(=S)N2CCN(c3ccccc3F)CC2)c1	-26%	20	6%	5%	-5%	?
O=C(CSc1nnc(SCc2ccccc2Cl)s1)N/N=C/c1c[nH]c2ccccc12	4%	28	26µM*	.	?	?
Cc1ccc(-n2ncc3c(NC4CCCCC4)ncnc32)cc1	12%	.	?	.	.	21µM*
COc1ccc(-c2cc(C(=O)N/N=C(\C)c3cccnc3)c3ccccc3n2)c(OC)c1	-1%	-1	10µM*	?	?	13µM*
CCOC(=O)c1sc2nc3c(SCCC(=O)O)cc(C(=O)c4cc(OC)ccc4O)cn3c(=O)c2c1C	?	10	3.7µM*	2.6µM*	?	5.2µM*
COc1ccccc1[C@H]1C(c2cccc(C)c2)=NN(c2ccccc2)[C@@H]1CO	-4%	-16	?	0.33µM*	?	?
CCOC(=O)C1(Cc2cccc(Cl)c2)CCCN(C(=O)c2cn[nH]c2)C1 (centres undefined)	0%	0	-18%	-4%	-1%	0%
CCC(C)(C#CCN1CCCCC1)OCCC#N (centres undefined)	-1%	5	-28%	18µM*	-3%	3%
COc1cc(C(=S)N2CCCC2)ccc1OCc1ccccc1	12%	-3	1%	12%	8%	?
O=C(Nc1ccc(-c2nc3cc(NC(=O)c4ccc(F)cc4)ccc3o2)cc1)c1ccc(F)cc1	-12%	.	23%	.	.	-2%
Cc1cccc(NC(=O)C(C)Sc2nc3ccccc3c(=O)n2CCCN2CCOCC2)c1 (centres undefined)	5%	?	23µM*	-4%	21%	-22%
COc1ccc(CC(=O)N/N=C/c2ccc(C)s2)cc1	.	-6	-5%	8%	?	-32%
C=C(C)C1Cc2c(C)nn(-c3cccc4ccccc34)c2C1 (centres undefined)	10%	32	21µM*	3%	?	?
Cc1ccc(Cl)cc1N1CCN(S(C)(=O)=O)CC1	?	-21	-18%	-8%	?	-16%
COc1cccc(NC(=O)COc2cccc(-n3cnnn3)c2)c1	-8%	0	1%	3%	-6%	11%
